What all share (settings): mRNA level, 48 h; actives raise or lower the signal
Read-out in test [1]: Glutathione S-Transferase (GSTA2), GSTA2 (gene 2939)
In words: LTEA_HepaRG_GSTA2: Life Technologies and Expression Analysis (LTEA) Assay for Glutathione S-Transferase (GSTA2) using HepaRG (AID 2283497). Summed up: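 Oxidative-stress marker GSTA2 is quantified by TaqMan qRT-PCR in HepaRG cultures treated 48 h across an eight-point range to 100 uM. Expression is normalized to endogenous controls and compared with 0.5% DMSO vehicle.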

Read-out in test [2]: Glutamate-cysteine ligase catalytic (GCLC), GCLC (gene 2729)
Description: LTEA_HepaRG_GCLC: Life Technologies and Expression Analysis (LTEA) Assay for Glutamate-cysteine ligase catalytic (GCLC) using HepaRG (AID 2283498). In short, it runs like this:
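Oxidative-stress marker GCLC is measured as mRNA change in human HepaRG liver cells after 48 h chemical treatment in 0.5% DMSO, eight concentrations from 100 uM. Activity is fitted bidirectionally against vehicle.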

Read-out in test [3]: growth arrest and DNA damage 45 (GADD45G), GADD45G (gene 10912)
In words: LTEA_HepaRG_GADD45G: Life Technologies and Expression Analysis (LTEA) Assay for growth arrest and DNA damage 45 (GADD45G) using HepaRG (AID 2283499). Summed up:
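Differentiated human HepaRG cells in serum-free induction medium were exposed for 48 h to 8 half-log concentrations up to 100 uM in 0.5% DMSO, in duplicate. GADD45G mRNA was measured by TaqMan qRT-PCR, normalised to ACTB, GAPDH and POLR2A, and fitted bidirectionally against DMSO.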

Read-out in test [4]: Glutamate-cysteine ligase regulatory (GCLM), GCLM (gene 2730)
Description: LTEA_HepaRG_GCLM: Life Technologies and Expression Analysis (LTEA) Assay for Glutamate-cysteine ligase regulatory (GCLM) using HepaRG (AID 2283500). Summed up: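 HepaRG, 48 h dosing, 100 uM top, half-log x8, 0.5% DMSO vehicle. Readout: GCLM mRNA by TaqMan qRT-PCR, housekeeping-normalized (ACTB/GAPDH/POLR2A). Curves fit bidirectionally vs DMSO baseline.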

Read-out in test [5]: Glutathione S-transferase M3 (GSTM3), GSTM3 (gene 2947)
Description: LTEA_HepaRG_GSTM3: Life Technologies and Expression Analysis (LTEA) Assay for Glutathione S-transferase M3 (GSTM3) using HepaRG (AID 2283501). Summed up:
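Differentiated HepaRG cells in serum-free induction medium were exposed in duplicate for 48 h to 8 half-log concentrations up to 100 uM in 0.5% DMSO. GSTM3 mRNA was measured by TaqMan qRT-PCR, normalized to ACTB/GAPDH/POLR2A, and fitted bidirectionally versus DMSO.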

Read-out in test [6]: Heat shock 70 kDa protein 1 (HSPA1A), gene 3303
Description: LTEA_HepaRG_HSPA1A: Life Technologies and Expression Analysis (LTEA) Assay for Heat shock 70 kDa protein 1 (HSPA1A) using HepaRG (AID 2283502). Summed up:
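HepaRG, 48 h exposure, 8-pt half-log CRC from 100 uM in 0.5% DMSO, duplicates. Readout: TaqMan qRT-PCR of HSPA1A mRNA, housekeeping-normalized (ACTB/GAPDH/POLR2A). Bidirectional fit vs 0.5% DMSO baseline.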

Read-out in test [7]: Hypoxia-inducible factor 1-alpha (Homo sapiens) (UniProt Q16665)
In words: LTEA_HepaRG_HIF1A: Life Technologies and Expression Analysis (LTEA) Assay for Hypoxia-inducible factor 1 (HIF1A) Trancription factor using HepaRG (AID 2283503). In short, it runs like this:
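Gain- or loss-of-signal HIF1A mRNA changes are fitted against a DMSO baseline. HepaRG cultures receive eight concentrations, highest 100 uM, for 48 h in serum-free induction medium with 0.5% DMSO.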

Read-out in test [8]: 3-Hydroxy-3-Methylglutaryl-CoA Synthase 2 (HMGCS2), HMGCS2 (gene 3158)
Description: LTEA_HepaRG_HMGCS2: Life Technologies and Expression Analysis (LTEA) Assay for 3-Hydroxy-3-Methylglutaryl-CoA Synthase 2 (HMGCS2) using HepaRG (AID 2283504). In short, it runs like this: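 Differentiated human HepaRG cells were exposed in duplicate for 48 h in serum-free induction medium to eight concentrations (top 100 uM, half-log steps, 0.5% DMSO). HMGCS2 mRNA was quantified by TaqMan qRT-PCR, normalised to ACTB, GAPDH and POLR2A, then fitted bidirectionally against DMSO.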

Read-out in another test: HGF (gene 3082)
Description: LTEA_HepaRG_HGF: Life Technologies and Expression Analysis (LTEA) Assay for Hepatocyte Growth Facto (HGF) using HepaRG (AID 2283505). Summed up:
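Differentiated human HepaRG cells in serum-free induction medium were exposed in duplicate for 48 h to eight concentrations (top 100 uM, half-log steps, 0.5% DMSO). HGF mRNA was quantified by qRT-PCR, normalized to ACTB, GAPDH and POLR2A.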

Read-out in test [9]: Insulin Like Growth Factor 1 (IGF1), IGF1 (gene 3479)
In words: LTEA_HepaRG_IGF1: Life Technologies and Expression Analysis (LTEA) Assay for Insulin Like Growth Factor 1 (IGF1) using HepaRG (AID 2283506). In short, it runs like this: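 qRT-PCR readout of IGF1 mRNA, normalized to three housekeeping genes, after 48 h chemical exposure of HepaRG cells. Concentrations: 8-point half-log series, top 100 uM, 0.5% DMSO vehicle. Gain or loss fitted against DMSO baseline.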

Read-out in test [10]: Intercellular Adhesion Molecule 1 (ICAM1), ICAM1 (gene 3383)
In words: LTEA_HepaRG_ICAM1: Life Technologies and Expression Analysis (LTEA) Assay for Intercellular Adhesion Molecule 1 (ICAM1) using HepaRG (AID 2283507). In short, it runs like this: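 Differentiated HepaRG cells in serum-free induction medium were exposed in duplicate for 48 h to eight half-log concentrations up to 100 uM in 0.5% DMSO. Transcript levels were measured by qRT-PCR normalized to ACTB, GAPDH and POLR2A; bidirectional fits relative to DMSO.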

Read-out in test [11]: Insulin-like growth factor-binding protein 1 (IGFBP1), IGFBP1 (gene 3484)
In words: LTEA_HepaRG_IGFBP1: Life Technologies and Expression Analysis (LTEA) Assay for Insulin-like growth factor-binding protein 1 (IGFBP1) using HepaRG (AID 2283508). In short, it runs like this:
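Differentiated human HepaRG cells in serum-free induction medium were exposed in duplicate for 48 h to eight concentrations, top 100 uM with half-log dilutions, in 0.5% DMSO. Transcript levels came from qRT-PCR normalised to ACTB, GAPDH and POLR2A, fitted bidirectionally against DMSO.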

Read-out in test [12]: Interleukin 6 (IL6), IL6 (gene 3569)
Description: LTEA_HepaRG_IL6: Life Technologies and Expression Analysis (LTEA) Assay for Interleukin 6 (IL6) using HepaRG (AID 2283509). Summed up: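 Changes in IL6 mRNA, up or down relative to 0.5% DMSO controls, were derived from concentration-response curves in human HepaRG cells treated for 48 h at up to 100 uM, with ACTB, GAPDH and POLR2A as normalizers.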

Read-out in test [13]: Interleukin 6 Receptor (IL6R), IL6R (gene 3570)
Description: LTEA_HepaRG_IL6R: Life Technologies and Expression Analysis (LTEA) Assay for Interleukin 6 Receptor (IL6R) using HepaRG (AID 2283510). In short, it runs like this:
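HepaRG, 48 h exposure, 8-pt half-log series, top 100 uM, 0.5% DMSO vehicle, duplicates. Read-out: TaqMan qRT-PCR of IL6R transcript, housekeeping-gene normalized. Gain or loss fitted relative to DMSO baseline.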

Read-out in test [14]: Potassium channel subfamily K member 1 (KCNK1), KCNK1 (gene 3775)
Description: LTEA_HepaRG_KCNK1: Life Technologies and Expression Analysis (LTEA) Assay for Potassium channel subfamily K member 1 (KCNK1) using HepaRG (AID 2283511). Summed up:
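Human HepaRG cultures receive test chemicals for 48 h in 0.5% DMSO, top concentration 100 uM with half-log dilutions. Induction or suppression of KCNK1 mRNA relative to DMSO is derived by bidirectional fitting of qRT-PCR data.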

Read-out in test [15]: Keratin 19 (KRT19), KRT19 (gene 3880)
Description: LTEA_HepaRG_KRT19: Life Technologies and Expression Analysis (LTEA) Assay for Keratin 19 (KRT19) using HepaRG (AID 2283512). In short, it runs like this: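 Differentiated human HepaRG cells, plated 48 h, were exposed in duplicate for 48 h in serum-free induction medium to eight half-log concentrations up to 100 uM in 0.5% DMSO. KRT19 mRNA was quantified by qRT-PCR, normalized to ACTB, GAPDH and POLR2A, and fitted bidirectionally versus DMSO.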

Read-out in test [16]: JUN Transcription Factor, JUN (gene 3725)
Description: LTEA_HepaRG_JUN: Life Technologies and Expression Analysis (LTEA) Assay for JUN Transcription Factor using HepaRG (AID 2283513). In short, it runs like this:
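HepaRG, 48 h exposure, 8-pt half-log series top 100 uM, 0.5% DMSO, duplicate. JUN mRNA by qRT-PCR (Fluidigm), housekeeping-normalized (ACTB/GAPDH/POLR2A); bidirectional curve fit vs DMSO baseline.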

Read-out in test [17]: Lipase C (LIPC), LIPC (gene 3990)
Description: LTEA_HepaRG_LIPC: Life Technologies and Expression Analysis (LTEA) Assay for Lipase C (LIPC) using HepaRG (AID 2283514). Summed up: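 In this multiplexed gene-expression screen, human HepaRG cultures received test chemicals for 48 h across eight concentrations with 100 uM highest, in duplicate. Values reflect LIPC mRNA induction or suppression versus DMSO vehicle, from normalized qRT-PCR.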

Read-out in test [18]: Lipoprotein lipase (LPL), LPL (gene 4023)
Description: LTEA_HepaRG_LPL: Life Technologies and Expression Analysis (LTEA) Assay for Lipoprotein lipase (LPL) using HepaRG (AID 2283515). In short, it runs like this:
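Concentration-response testing used half-log steps from 100 uM in 0.5% DMSO on human HepaRG cells, 48 h, duplicate wells. Phenobarbital 1 mM served as induction control; LPL mRNA was normalized to ACTB, GAPDH, POLR2A.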

Read-out in test [19]: MicroRNA 122 (MIR122), gene 406906
In words: LTEA_HepaRG_MIR122: Life Technologies and Expression Analysis (LTEA) Assay for MicroRNA 122 (MIR122) using HepaRG (AID 2283516). Further: the transcript read is the microRNA miR-122. In short, it runs like this:
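qRT-PCR read-out (TaqMan, Fluidigm array), normalized to three housekeeping genes; HepaRG cells dosed 48 h at 8 concentrations up to 100 uM in 0.5% DMSO, duplicate; gain or loss fitted against DMSO baseline.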

Active and inactive are the calls of the source. How the source made its calls: active means hit-call score of the fitted dose curve at least 0.9, where 1 is the maximum; inactive means score below 0.9.

Hypoxia-inducible factor 1-alpha (Homo sapiens), sequence (Q16665 whole entry, looked up): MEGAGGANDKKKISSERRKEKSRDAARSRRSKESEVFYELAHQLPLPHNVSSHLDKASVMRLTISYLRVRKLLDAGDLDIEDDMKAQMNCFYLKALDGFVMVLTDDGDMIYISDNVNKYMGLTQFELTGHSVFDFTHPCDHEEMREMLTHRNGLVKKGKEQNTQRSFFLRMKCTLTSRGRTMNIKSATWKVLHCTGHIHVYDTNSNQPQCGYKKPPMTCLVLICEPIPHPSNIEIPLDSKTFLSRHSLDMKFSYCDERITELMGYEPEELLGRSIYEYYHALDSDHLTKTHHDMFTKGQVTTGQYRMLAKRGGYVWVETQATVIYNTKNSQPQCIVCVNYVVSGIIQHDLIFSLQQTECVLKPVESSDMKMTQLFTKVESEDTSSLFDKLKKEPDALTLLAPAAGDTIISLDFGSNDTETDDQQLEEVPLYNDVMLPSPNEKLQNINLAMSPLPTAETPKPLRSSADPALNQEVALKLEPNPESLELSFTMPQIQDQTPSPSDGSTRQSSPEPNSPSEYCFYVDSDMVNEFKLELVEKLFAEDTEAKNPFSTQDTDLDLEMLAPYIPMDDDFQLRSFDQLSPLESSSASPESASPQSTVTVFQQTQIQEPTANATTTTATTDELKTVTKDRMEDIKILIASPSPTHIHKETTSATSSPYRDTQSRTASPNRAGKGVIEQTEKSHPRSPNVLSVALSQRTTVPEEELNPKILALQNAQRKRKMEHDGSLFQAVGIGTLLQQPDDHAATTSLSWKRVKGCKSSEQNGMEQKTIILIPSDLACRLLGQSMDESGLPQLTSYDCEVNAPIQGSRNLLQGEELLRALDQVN

For `O=C(NS(=O)(=O)/C=C/c1cccs1)c1ccc(F)cc1Br`, the call in test [1], in [2], in test [3], in test [4], in test [5] and in test [6] was inactive. In addition, the result (in test [7]; with HGF (gene 3082); in test [10]; in [11]; in test [12]; in test [13]) was inactive. Besides, the molecule was called inactive in test [14], in [15], in test [16], in test [17], in test [18] and in test [19]. Besides, the AC50 – broadly, the midpoint of the concentration-response curve, whichever way the signal moves – in test [8] is 71 µM (active); in [9] it was 31.1 µM (active).
`Cc1ccc(C(C)(C)C)c(O)c1`: the result in test [1], in [2], in test [3], in test [4], in test [5] and in test [6] was inactive. Also, the call (in test [7]; in test [8]; in the test with HGF (gene 3082); in [9]; in test [10]; in test [11]) was inactive. In addition, the outcome in test [12], in test [13], in test [14], in test [15], in [16] and in test [17] was inactive. The outcome in test [18] and in test [19] was inactive.
For `CC(=O)CC(c1ccccc1)c1c(O)c2ccccc2oc1=O` (stereo not drawn), the result in test [1], in test [2], in test [3], in [4], in test [5] and in test [6] was inactive. Besides, the molecule was called inactive (in [7]; in [8]; with HGF (gene 3082); in [9]; in test [10]; in test [11]). For the same molecule, the molecule was classed as inactive in [12], in test [13], in test [15], in test [16], in test [17] and in test [18]. Besides, the outcome in [19] was inactive.
Regarding `O=C(O)CN(CC(=O)O)CC(=O)O`, the molecule was called inactive in test [1], in [2], in [3], in [4], in test [5] and in test [6]. The call (in test [7]; in [8]; with HGF (gene 3082); in [9]; in test [10]; in test [11]) was inactive. For the same molecule, the outcome in test [12], in test [13], in test [15], in test [16], in test [17] and in [18] was inactive. The outcome in test [19] was inactive.
For `CC(=O)O`, the molecule was called inactive in [1], in test [2], in test [3], in test [4], in [5] and in [6]. Moreover, the molecule was called inactive (in test [7]; in test [8]; with HGF (gene 3082); in [9]; in [10]; in [11]). For the same molecule, the call in test [12], in test [13], in test [14], in [15], in test [16] and in test [17] was inactive. The call in test [18] and in [19] was inactive.
For the molecule `COc1ccc(C(=O)Nc2nc3ccccc3c(NCc3ccccc3)c2C#N)cc1`, the AC50 in test [1] was 20.5 µM (active); in test [3] it was 14.3 µM (active); in test [4], 10.9 µM (active); in test [9] it was 13.4 µM (active); in [11], 17.9 µM (active); in test [13], 4.44 µM (active). Also, the AC50 in [15] was 12.9 µM (active); in test [17] it was 15.7 µM (active); in [18], 4.35 µM (active); in test [19] it was 14.7 µM (active). Besides, the molecule was called inactive (in test [2]; in test [5]; in test [6]; in test [7]; in [8]; with HGF (gene 3082)). Also, the molecule was classed as inactive in test [10], in [12], in test [14] and in test [16].

Source of the values: PubChem BioAssay (EPA / NIEHS).
